Compounds with a hit are over-represented: about 4.1% of the library has one in this group of screens.
ssDAF12 agonist – S. stercoralis DAF-12 nuclear receptor activators, primary screen, cell-based, luminescence, HEK293, GRIP1 co-expression, lit1-tk-luc. HEK293 ssDAF-12/GRIP1 lit1-tk-luc reporter; % of 3 µM dafachronic acid response. 1% of 370,000 active. activation, % at 6.8 µM. Nuclear hormone receptor DAF-12 (Strongyloides stercoralis);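 active = activation above the mean over all tested compounds plus 3 SD, cut at about 0.9% in these data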;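 also: 0% = DMSO-only wells and 100% = 3 µM delta7-dafachronic acid wells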
DAX1 inh-1 – DAX1 (NR0B1) inhibitors on StAR promoter, primary screen, cell-based, luminescence, SF-1 (NR5A1), full-length DAX-1; HEK293T StAR-luciferase reporter, SF-1/DAX-1 repression relief; inhibition, % at 6.8 µM; 1.1% of 370,000 active; AID 652010, 2013;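 active = inhibition above the mean over all tested compounds plus 3 SD, cut at about 3.6% in these data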;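 also: 0% = DAX-1 cells with DMSO and 100% = cells lacking DAX-1 with DMSO; higher inhibition means more luminescence from relief of DAX-1 repression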
hgDAF12 agonist – H. glycines DAF-12 receptor agonists, primary screen, cell-based, luminescence, HEK293, GAL4 fusion, UAS-luciferase; Nuclear hormone receptor DAF-12 (Heterodera glycines), GAL4 fusion; HEK293 GAL4-hgDAF12 UAS-luciferase reporter, agonist luminescence; normalized to butyrate control; activation, % at 6.8 µM; 1.8% of 370,000 active; AID 687014, 2013;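 active = activation above a cutoff set at the mean of all screened compounds plus 3 SD, cut at about 10% in these data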;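 also: 0% = DMSO wells and 100% = sodium butyrate wells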
hcDAF-12 act – H. contortus DAF-12 nuclear receptor activators, primary screen, cell-based, luminescence, HEK293, lit1-tk-luc reporter; HEK293 hcDAF-12 lit1-tk-luc reporter; 0% DMSO, 100% Δ7-dafachronic acid; activation, % at 6.8 µM; 1.4% of 370,000 active; AID 652067, 2013;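 active = activation above the mean of all tested compounds plus 3 SD, cut at about 5.5% in these data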;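 also: 100% = response to 3 µM Δ7-dafachronic acid high control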
DAX1 inh-2 – DAX1 (NR0B1) inhibitors, primary screen, cell-based, HEK293, Gal4-DAX1, luciferase luminescence; HEK293 Gal4-DAX1 luciferase reporter; inhibition, % at 6.75 µM; 0.99% of 340,000 active;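 active = inhibition above the mean over all tested compounds plus 3 SD, cut at about 4.2% in these data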;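 also: 0% = DAX1-transfected cells with DMSO and 100% = empty-vector control cells with DMSO; inhibition shows as a rise in luminescence from relieved DAX1 repression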
Target sequence (P51843 207-470 limits assumed): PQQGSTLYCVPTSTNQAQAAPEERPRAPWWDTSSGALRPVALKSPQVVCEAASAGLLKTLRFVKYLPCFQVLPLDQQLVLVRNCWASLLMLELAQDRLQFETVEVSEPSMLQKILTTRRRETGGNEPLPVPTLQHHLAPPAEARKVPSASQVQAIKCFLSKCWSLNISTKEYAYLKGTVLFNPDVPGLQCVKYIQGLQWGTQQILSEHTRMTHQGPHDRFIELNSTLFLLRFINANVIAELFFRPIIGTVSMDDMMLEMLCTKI
An asterisk follows results filed as active; . = not tested or not shown.

SMILES | ssDAF12 agonist | DAX1 inh-1 | hgDAF12 agonist | hcDAF-12 act | DAX1 inh-2
CC1=CC(C)=Nc2ccccc2N1 | 2.1* | 3.0 | 10.8* | 5.6* | 0.8
CN(C)CCCNC(=O)C[C@@H]1CC[C@@H]2[C@H](COc3ccc(NC(=O)c4cccc(F)c4)cc3C(=O)N2C)O1 | -0.9 | 1.1 | -2.1 | -0.5 | .
O=C([C@@H]1C[C@H]1c1ccccc1)N1CC[C@H]2[C@H](CCCN2Cc2cc(F)cc(F)c2)C1 | -1.6 | -0.8 | -0.7 | -2.3 | .
CCOc1ccccc1C(=O)Nc1ccccc1O | -1.0 | -0.9 | 0.5 | 0.7 | -1.4
COc1ccc(N=Cc2c(O)n(-c3cccc(C)n3)c(=O)c3ccccc23)c(OC)c1 | -1.6 | 0.2 | -0.2 | -1.0 | 5.2*
CC(C)(C)c1ccc(-c2cn(C[C@H](Cc3ccccc3)n3c(=O)c4ccccc4n3Cc3ccco3)nn2)cc1 | -1.4 | 0.7 | 2.9 | -0.6 | .
COc1cc(Nc2cc(C)n(-c3cc(OC)cc(OC)c3)c(=O)c2)cc(OC)c1 | -1.7 | -1.3 | -5.9 | -1.2 | .
CN1CCCN(Cc2cccc3ccccc23)CC1 | -1.3 | 0.0 | -0.4 | 1.9 | 0.3
c1ccc(-c2nc3ccccc3[nH]2)cc1 | 0.0 | 4.4* | 11.9* | 4.4 | 2.8
CCn1c(C(=O)OC)cc2c1ccn2-c1ccc(F)cc1 | 0.1 | 0.7 | 13.2* | 1.8 | 2.4
CC(=O)c1cccc(NC(=O)Nc2nc(C)cc(C)n2)c1 | 0.0 | 2.3 | -1.2 | -0.4 | 4.7*
Cc1ccc(OCCCCCCN2CCNCC2)c(Br)c1 | -0.9 | -0.2 | 4.0 | 5.9* | 4.7*
CN1C(=O)c2cc(NC(=O)C3CC3)ccc2OC[C@H]2O[C@@H](CC(=O)NC3CCC3)CC[C@@H]21 | -1.6 | 0.4 | 2.1 | -1.8 | .
Oc1ccc2ccccc2c1C=Nn1c(-c2n[nH]c3c2CCC3)n[nH]c1=S | 0.2 | -0.8 | 5.9 | -0.4 | .
NS(=O)(=O)c1ccc(CCNc2ccc(C(F)(F)F)cn2)cc1 | -1.3 | -0.5 | -0.4 | -0.3 | 0.4
Cc1ccc(-c2nc3ccccc3s2)cc1NC(=O)c1ccc2c(c1)OCO2 | -0.5 | -0.1 | -1.8 | -1.6 | 0.0
CC1CC(CC(=O)NNc2nc(-c3ccccc3)cs2)C(=O)O1 (stereo not given) | -1.1 | -1.6 | -0.4 | -0.2 | 6.1*
CCOc1ccc(C(=O)Nc2c(C(=O)N3CCC(N4CCCCC4)CC3)oc3ccccc23)cc1 | -1.5 | 4.0* | -0.1 | -0.6 | 0.7
C/C(=N\NC(=O)c1cc(C)[nH]n1)c1ccc(-c2ccccc2)cc1 | -0.4 | 0.1 | 1.9 | 1.7 | 0.6
C/C(Cn1cnc([N+](=O)[O-])n1)=N\NC(=O)c1ccccc1 | -0.7 | 2.1 | 6.2 | 1.3 | 4.3*
O=C(COC(=O)C1CC1)c1c[nH]c2ccccc12 | 1.1* | 1.4 | 7.5 | 6.2* | 1.9
Nc1nc2n(n1)C(c1cccs1)CC(c1ccccc1)N2 (stereo not given) | -1.8 | -0.2 | -0.9 | -1.9 | -0.7
Cc1occc1-c1nnc(SCCNCCO)o1 | -1.8 | -0.2 | 12.6* | 2.5 | 0.0
CC(=NN(Cc1ccccc1)c1ccccc1)c1ccccc1 | -1.0 | 0.1 | 2.3 | 0.6 | 4.5*
CCc1ccc(OCC(=O)NC(=S)Nc2ccc(F)cc2)c(Br)c1 | -0.8 | 0.4 | 3.0 | 1.5 | 1.9
SMILES | ssDAF12 agonist | DAX1 inh-1 | hgDAF12 agonist | hcDAF-12 act | DAX1 inh-2
O=C(NCCCN1CCCC1=O)c1cc(-c2ccc3c(c2)OCO3)nc2ccccc12 | 1.0* | -0.4 | -3.1 | 1.6 | -0.3
Cc1c(C(=O)Nc2nccs2)sc2nc(-c3cccs3)cc(C(F)(F)F)c12 | 1.2* | 0.7 | 1.1 | 3.3 | 0.0
COCCCNC(=O)C[C@H]1C[C@@]2(C(=O)OC)C(=C[C@H](C3CCCC3)O[C@@H]2C)N(Cc2ccccc2)C1=O | -0.9 | 0.2 | -0.7 | -1.0 | .
Cc1ccccc1C(=O)Nc1ccc2c(c1)OCCO2 | 1.8* | 3.2 | 11.0* | 5.4 | -3.2
C[C@H]1COc2cc(Br)ccc2S(=O)(=O)N1Cc1cn(Cc2ccc(F)cc2)nn1 | -1.5 | -0.2 | 1.3 | 0.2 | .
COC(=O)C1CN(Cc2cn(CCOC(C)=O)nn2)CCS(=O)(=O)N1Cc1ccccc1 (stereo not given) | -1.1 | -0.2 | 1.8 | 0.1 | .
CN(C)C(=S)NC(=S)Nc1ccc2ccccc2c1 | 1.3* | 3.0 | 16.8* | 11.7* | 0.2
O=S1(=O)c2ccc(N3CCN(Cc4ccccc4F)CC3)cc2Oc2ccccc2CN1Cc1cn(Cc2cccc(C(F)(F)F)c2)nn1 | -1.1 | -1.6 | -0.5 | -1.6 | .
CCC(CO)Nc1ccn2nc(-c3cccs3)cc2n1 (stereo not given) | -0.4 | 3.9* | 11.2* | 3.6 | .
COC(=O)[C@]12C[C@H](CC(=O)NCCC(C)C)C(=O)N(Cc3ccc(Cl)cc3Cl)C1=C[C@H](COCc1ccccc1)O[C@@H]2C | -0.9 | -1.5 | 0.6 | -1.4 | .
Cc1cc(N)ncc1[N+](=O)[O-] | -1.0 | -0.6 | -1.5 | -0.7 | 4.2*
Cc1ccc(NC(=O)O/N=C/c2ccc(N(C)C)cc2)cc1 | 0.2 | 1.6 | 13.2* | 2.4 | 3.1
CCCCOCC1CN(CCCC)S(=O)(=O)c2c(cccc2N2CCCCC2)O1 (stereo not given) | -1.3 | 0.4 | -0.8 | 0.1 | .
CCOC(=O)Cc1csc(-n2sc3ccccc3c2=O)n1 | 0.2 | 0.2 | 1.3 | 6.3* | 1.8
Cc1cc(-c2n[nH]c(=S)n2N=Cc2cccc(OCc3ccccc3)c2)n[nH]1 | -1.3 | 1.9 | 2.9 | 0.0 | .
CCCc1cc(=O)oc2cc(OC(C)C(=O)NCC3CCC(C(=O)O)CC3)c(Cl)cc12 (stereo not given) | -1.4 | 0.8 | 1.0 | -1.0 | 4.5*
CCCCCCCSc1nnc(-c2ccccc2N)c(=O)[nH]1 | -0.7 | 0.6 | -1.2 | 0.2 | 1.4
COc1ccc2nc(Nc3sc4c(c3C(N)=O)CCCC4)sc2c1 | 0.2 | 0.5 | 3.5 | 6.4* | 0.7
COc1ccc(/C=N/OC(=O)Nc2ccccc2OC)cc1 | -0.2 | -1.1 | 11.8* | 1.1 | -1.5
Cc1ccc(N/N=C(\C#N)C(N)=S)cc1C | -1.9 | 0.4 | 4.9 | 3.0 | 1.5
CCN(CC)c1ccc(NC(=O)Nc2ccc(C(C)=O)cc2)cc1 | -1.2 | -1.4 | 2.4 | 0.7 | -1.8
S=c1[nH]cnc2sc(Nc3ccccc3)nc12 | 0.2 | 0.2 | 4.9 | 5.8* | 0.7
COC(=O)c1c(NC(=O)C2CCCCC2C(=O)O)sc2c1CCCCC2 (stereo not given) | 0.4 | 2.0 | 3.2 | 2.7 | 4.9*
ClCCn1cnc2c(SCc3ccccc3Cl)ncnc21 | -0.8 | -3.2 | -1.9 | -1.3 | -3.6
COCCN1CN(S(=O)(=O)c2ccccc2)c2nc3ccccc3nc21 | -1.4 | -0.7 | -0.1 | -1.3 | 0.0
Nc1ccccc1Nc1cc(-c2ccccc2)[nH]n1 | -1.4 | 1.9 | 10.2 | 6.0* | 0.6
